Inconclusive results are not listed. Calls of active or inactive are those of the source. How the source made its calls: active means hit-call score of the fitted dose curve at least 0.9, where 1 is the maximum; inconclusive means response in the unintended direction; inactive means score below 0.9.
Test system: not listed separately
Test: ATG_M_19_TRANS: Attagene TRANS-FACTORIAL HepG2 Assay for M19 Transcription Factor (Internal Marker) (AID 2282974)
Conditions: HepG2 Attagene TRANS-FACTORIAL M19 internal marker reporter
Summary of the method: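 24 h chemical exposure of transiently transfected HepG2 (MRTU library). RNA → oligo(dT) RT → PCR → 6-FAM labelling → HpaI cut → CE fluorescence. Positive-direction fit vs DMSO baseline; background internal-marker readout.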

outcome, inactive:
CCCCCCCC/C=C\CCCCCCCC(=O)OCC
CN1CCOCC1
CC=Cc1ccc(OC)c(OC)c1
C=CCCCCCCCCCC
C=C(C)[C@@H]1CC=C(C)C(=O)C1
C=COCCOCCOC=C
CN(C)C(=S)SC(=S)N(C)C
CC(Oc1cc(Cl)ccc1Cl)C(=O)O (stereo not given)
CCCC(C)C(O)CC (stereo not given)
CC(=O)C1(C)CC2=C(CCCC2(C)C)CC1C (stereo not given)
Clc1ccc(C(c2ccccc2Cl)C(Cl)Cl)cc1 (stereo not given)
C=CC(=O)OCCCC
CC[N+](C)(CC)CC
CCCCCCCCc1ccc(S(=O)(=O)O)cc1
CCCCCCCCC=CCCCCCCCC1=NCCN1CCO
CCCCCCOCCOCCO

Test system: not listed separately
Test: ATG_GAL4_TRANS: Attagene TRANS-FACTORIAL HepG2 Assay for GAL4 (Internal Marker) (AID 2282976)
Conditions: HepG2 Attagene TRANS GAL4 internal marker reporter
Summary of the method: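 In transfected human HepG2 liver cells dosed 24 h, GAL4 reporter mRNA serves as a baseline marker. Detection by RT-PCR with fluorescent capillary electrophoresis, activity fitted upward relative to DMSO.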

outcome, inactive:
CN1CCOCC1
C=CCCCCCCCCCC
C=COCCOCCOC=C
CC(Oc1cc(Cl)ccc1Cl)C(=O)O (stereo not given)
CCCCCC(C=O)=Cc1ccccc1
CCCC(C)C(O)CC (stereo not given)
Cc1ccc(S(=O)(=O)Oc2ccc(N=Nc3ccc(-c4ccc(N=Nc5c(O)ccc6cc(S(=O)(=O)O)cc(S(=O)(=O)O)c56)c(C)c4)cc3C)cc2)cc1
Clc1ccc(C(c2ccccc2Cl)C(Cl)Cl)cc1 (stereo not given)
CC[N+](C)(CC)CC
Cc1cc(=O)oc2cc(N(C)C)ccc12
O=C(O)CCCCCCCCC(=O)O
N#Cc1cscn1
OCC(O)c1ccccc1 (stereo not given)

Molecular target: Estrogen-related receptor gamma (Homo sapiens) (UniProt P62508)
Test: ATG_ERRg_TRANS: Attagene TRANS-FACTORIAL HepG2 Assay for human Estrogen-Related Receptor gamma (ERRg) (AID 2282977);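 further: hits increase reporter signal over DMSO so potencies reflect activators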
Conditions: HepG2 Attagene TRANS reporter, ERRg transactivation
Summary of the method: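 HepG2 cells transiently transfected with multiplexed GAL4-UAS reporter units and chimeric NR-Gal4 constructs were exposed to test chemicals for 24 h. Reporter mRNA was measured by RT-PCR, 6-FAM primer extension, HpaI digestion and capillary electrophoresis; gain-of-signal versus DMSO.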

Sequence of Estrogen-related receptor gamma (Homo sapiens) (P62508 whole entry, looked up): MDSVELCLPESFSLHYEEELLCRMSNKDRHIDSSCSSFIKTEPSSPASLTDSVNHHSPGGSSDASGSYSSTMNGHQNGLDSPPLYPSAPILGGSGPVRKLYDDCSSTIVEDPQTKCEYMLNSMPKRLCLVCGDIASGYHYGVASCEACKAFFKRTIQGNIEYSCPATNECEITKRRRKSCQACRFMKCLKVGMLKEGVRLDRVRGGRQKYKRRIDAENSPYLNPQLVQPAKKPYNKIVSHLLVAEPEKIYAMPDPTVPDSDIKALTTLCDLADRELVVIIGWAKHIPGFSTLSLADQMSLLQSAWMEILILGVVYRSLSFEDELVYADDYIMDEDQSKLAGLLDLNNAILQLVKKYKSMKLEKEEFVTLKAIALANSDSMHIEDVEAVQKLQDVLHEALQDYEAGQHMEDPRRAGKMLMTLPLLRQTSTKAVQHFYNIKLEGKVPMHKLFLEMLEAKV

outcome, inactive:
CCCCCCCC/C=C\CCCCCCCC(=O)OCC
CN1CCOCC1
[Cl][Au]([Cl])[Cl]
O=c1c(O)c(-c2ccc(O)cc2)oc2cc(O)cc(O)c12
COC(=O)c1ccc(C)cc1C1=NC(C)(C(C)C)C(=O)N1 (stereo not given) (tested in a mixture with another compound)
CCN(CCN)c1cccc(C)c1
Cc1ccc(S(=O)(=O)Oc2ccc(N=Nc3ccc(-c4ccc(N=Nc5c(O)ccc6cc(S(=O)(=O)O)cc(S(=O)(=O)O)c56)c(C)c4)cc3C)cc2)cc1
CCCCCCC(O)CCCCCCCCCCC(=O)O (stereo not given)
N#Cc1ccc(CC(=O)c2cccc(C(F)(F)F)c2)cc1
Nc1ccc(NCCO)c([N+](=O)[O-])c1
CCCCCCCCC=CCCCCCCCC1=NCCN1CCO

Reference: PubChem BioAssay (EPA / NIEHS)
